An excerpt weighted towards active compounds, which were near 0.74% of everything screened.
PINK1 modulator – PINK1 expression modulation; Potency, µM (highest dose often 76.6 µM), most hits filed as activators; AID 624263; PINK1 immunofluorescence, high-content cytometry, 24 h; 0.2% of 410,000 active; active = well fitted activation curve with a large enough effect; inconclusive = small, poorly fitted or top-dose-only effect; cell line not stated here; note: nearly all actives have a fitted effect of over 65% in size
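Readout is PINK1 immunofluorescence, quantified alongside mitochondrial, cell and nuclear markers by laser-scanning microplate cytometry. Cells from a stable line were exposed to compound titrations (5 concentrations) for 24 hours, with CCCP controls.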
LDHA inh – inhibitors of human lactate dehydrogenase A; activity change, % (values are at about 110 or 230 µM); purified LDHA, NADH/diaphorase-resazurin fluorescence; active compounds read low; 0.15% of 480,000 active; AID 1347041; P00338; in the data active = activity change below about -30%; inconclusive = mostly about -25% to -30%
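Resorufin fluorescence (ex540/em590), read at 0 and 20 min after diaphorase/resazurin addition, reports the NADH left after a 5 min room-temperature reaction of 2 nM human LDH5 with 0.06 mM NADH and 0.2 mM pyruvate.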
Akt phos inh – blocks phosphorylation of Akt; Neuro2A IGF-stimulated pAkt S473 HTRF, 20 min; active compounds read low; activity change, % for hits at 50 µM; 0.32% of 360,000 active; AID 651550; in the data active = activity change below about -80%; inconclusive = mostly about -51% to -80%
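Neuro2A cells (4,500/well, DMEM with 0.5% FBS) were treated with compound at a single 50 µM final concentration, stimulated with 6 nM IGF for 20 min at 37 °C, and lysed. Phospho-Akt Ser473 was read by HTRF as 665/615 ratio ×10^4.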
Vif-APOBEC3G blk – Vif-A3G binding inhibition; Q9HC16; HeLa A3G-eYFP + Vif (tagged APOBEC3G with the HIV-1 protein that degrades it), YFP fluorescence, overnight; Potency, µM (titrated, usually from 46.1 µM), most hits filed as inhibitors; 0.076% of 410,000 active; AID 602310; note: nearly all actives have a fitted effect of over 60% in size
Target sequence (Q9HC16 whole entry, looked up): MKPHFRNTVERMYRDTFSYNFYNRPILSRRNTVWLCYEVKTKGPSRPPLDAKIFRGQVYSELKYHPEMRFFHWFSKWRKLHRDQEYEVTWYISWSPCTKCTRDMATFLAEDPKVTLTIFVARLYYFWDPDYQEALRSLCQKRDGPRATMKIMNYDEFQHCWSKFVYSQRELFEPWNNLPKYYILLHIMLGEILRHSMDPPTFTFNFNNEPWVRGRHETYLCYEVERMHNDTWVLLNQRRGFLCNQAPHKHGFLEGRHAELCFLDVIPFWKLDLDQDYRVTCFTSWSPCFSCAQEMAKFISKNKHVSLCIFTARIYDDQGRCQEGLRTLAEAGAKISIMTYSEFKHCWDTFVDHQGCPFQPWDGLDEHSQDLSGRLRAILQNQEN
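Read-out is eYFP fluorescence (Ex 488/Em 500-530) from Vif-expressing HeLa A3G-eYFP cells; more signal means A3G escaped Vif-mediated degradation. Cells plated overnight, compound pinned in, incubated overnight at 37 deg C.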
Vif-A3F inh – Vif-A3F binding inhibition; HeLa A3F-eYFP + Vif (tagged APOBEC3F with the HIV-1 protein that degrades it), YFP fluorescence increase; Potency, µM (highest dose often 46.1 µM); 0.2% of 390,000 active; AID 602313; note: nearly all actives have a fitted effect of over 65% in size
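HeLa cells stably expressing A3F-eYFP plus Vif, plated and incubated overnight at 37 deg C, then exposed to compounds overnight at 37 deg C. Blocked degradation read as raised yellow fluorescence (Ex 488/Em 500-530).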
GRP78 ERSR act – ER stress response induction in glioma | U87-MG GRP78 promoter luciferase reporter, 16 h | Potency, µM, actives largely listed as activators | 0.02% of 420,000 active | AID 602332; note: series mostly up to about 76 µM; nearly all actives have a fitted effect of over 35% in size
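ERSR induction read as luciferase luminescence (Bright-Glo, 10 min at room temperature) in stably transfected human U87-MG glioma cells exposed to compounds for 16 h, using GRP78 as sensor.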
A number is an active result. Unless noted, calls come from the whole dose curve; as a rule, active = well fitted curve in the direction sought with a large enough effect; inconclusive = small, poorly fitted or top-dose-only effect, or another doubt; inactive = no such curve, though single readings can be large; an effect the other way counts as inactive or inconclusive.

What do the screens show for `CCn1c(SCc2ccc(C(=O)Nc3nccs3)cc2)nnc1-c1ccc(N)cc1`?
PINK1 modulator: inactive; LDHA inh: inactive; Akt phos inh: inactive; Vif-APOBEC3G blk: inactive; Vif-A3F inh: inactive; GRP78 ERSR act: inactive

Results for CC1(C)Cc2c(sc(NC(=O)c3ccco3)c2C(=O)O)CO1 ?
PINK1 modulator: inactive; LDHA inh: -34.5; Vif-APOBEC3G blk: inactive; Vif-A3F inh: inactive; GRP78 ERSR act: inactive

What do the screens show for `Cc1cc(C(=O)CN2C(=O)C(=O)N(Cc3ccccc3)C2=O)c(C)n1Cc1ccccc1`?
PINK1 modulator: inactive; LDHA inh: inactive; Akt phos inh: inactive; Vif-APOBEC3G blk: inactive; Vif-A3F inh: inactive; GRP78 ERSR act: inactive

Results for CCN1C(=O)/C(=C2/Sc3ccc(OC)cc3N2C)SC1=Nc1ccc(OC)cc1 ?
PINK1 modulator: inactive; LDHA inh: inactive; Akt phos inh: inactive; Vif-APOBEC3G blk: inactive; Vif-A3F inh: inactive; GRP78 ERSR act: inactive

How did CC(C)n1nc(C(=O)OCC(=O)Nc2ccccc2Cl)c2ccccc2c1=O do in these assays?
LDHA inh: inactive

What do the screens show for `O=[N+]([O-])c1ccc(N2CCN(S(=O)(=O)c3ccccc3)CC2)c2cccnc12`?
PINK1 modulator: inactive; LDHA inh: inactive; Akt phos inh: inactive; Vif-APOBEC3G blk: inactive; Vif-A3F inh: inactive; GRP78 ERSR act: inactive

How did CCc1ccc2oc(=O)cc(CN3CCCCCC3)c2c1 do in these assays?
LDHA inh: inactive

How did CN(CC(=O)Nc1ccc(F)cc1)Cc1cnn(-c2ccccc2)c1 do in these assays?
LDHA inh: inactive

How did Cc1cc(C)c2c(N)c(C(=O)N/N=C/c3cccs3)sc2n1 do in these assays?
PINK1 modulator: 25.1µM; LDHA inh: inactive; Akt phos inh: inactive; Vif-APOBEC3G blk: inconclusive; Vif-A3F inh: inconclusive; GRP78 ERSR act: inactive

What do the screens show for `COc1ccc(-c2nc3ccc(Br)cn3c2Cc2ccccc2)cc1OC`?
PINK1 modulator: inactive; LDHA inh: inactive; Akt phos inh: inactive; Vif-APOBEC3G blk: inactive; GRP78 ERSR act: inactive

How did COc1cccc(OCCSc2nnc3sc4ccccc4n23)c1 do in these assays?
PINK1 modulator: inactive; LDHA inh: inactive; Akt phos inh: -112%; Vif-APOBEC3G blk: inactive; Vif-A3F inh: inactive; GRP78 ERSR act: inactive

What do the screens show for `N#C/C(=C\c1ccc(Cl)cc1Cl)c1n[nH]c(Cn2cncn2)n1`?
PINK1 modulator: inactive; LDHA inh: inactive; Akt phos inh: -90%; Vif-APOBEC3G blk: inactive; Vif-A3F inh: inactive; GRP78 ERSR act: inactive

How did Cc1ccc(NC(=O)c2sc3nc(-c4ccncc4)ccc3c2N)cc1 do in these assays?
PINK1 modulator: 32µM; LDHA inh: inactive; Vif-APOBEC3G blk: inconclusive; Vif-A3F inh: inconclusive; GRP78 ERSR act: inactive

What do the screens show for `C(=C\c1c[nH]c2ccccc12)/c1nccc2ccccc12`?
PINK1 modulator: inactive; LDHA inh: inactive; Vif-APOBEC3G blk: 8.9µM; GRP78 ERSR act: inactive

How did CCN(C(=O)CN1C(=O)CN(C)C1=O)c1cccc2ccccc12 do in these assays?
PINK1 modulator: inactive; LDHA inh: inactive; Akt phos inh: inactive; Vif-APOBEC3G blk: inactive; Vif-A3F inh: inactive; GRP78 ERSR act: inactive

What do the screens show for `C(=Cc1cnnc2ccccc12)c1ccccc1`?
PINK1 modulator: inactive; LDHA inh: inactive; Akt phos inh: inactive; Vif-APOBEC3G blk: inactive; Vif-A3F inh: inactive; GRP78 ERSR act: inactive

How did O=C(Nc1ccccc1)C(Cc1ccccc1)N1Cc2ccccc2C1=O (stereo not drawn) do in these assays?
PINK1 modulator: inconclusive; LDHA inh: inactive; Vif-APOBEC3G blk: inactive; Vif-A3F inh: inactive; GRP78 ERSR act: inactive

How did CCOC(=O)N1CCN(Cc2ccc(O)c3ncccc23)CC1 do in these assays?
PINK1 modulator: inconclusive; LDHA inh: inactive; Akt phos inh: inactive; Vif-APOBEC3G blk: inactive; Vif-A3F inh: inactive; GRP78 ERSR act: inactive

What do the screens show for `COc1ccc(NC(=O)c2sc3nc(-c4cccnc4)ccc3c2N)cc1`?
PINK1 modulator: 45µM; LDHA inh: inactive; Akt phos inh: inactive; Vif-APOBEC3G blk: inactive; Vif-A3F inh: inconclusive; GRP78 ERSR act: inactive

Results for CC(NC(=O)CSc1ccc2c(c1)OCCCO2)c1cc2ccccc2o1 (stereo not drawn) ?
LDHA inh: inactive

Results for CC1=C(C(=O)N(C(C)C)C(C)C)CC(CC(=O)NC2CCCC2)C(=O)N1Cc1ccccc1 (stereo not drawn) ?
PINK1 modulator: inactive; LDHA inh: inactive; Akt phos inh: inactive; Vif-APOBEC3G blk: inactive; Vif-A3F inh: inactive; GRP78 ERSR act: inactive

Results for Nc1nc(N2CCN(c3ccccn3)CC2)nc2ccccc12 ?
PINK1 modulator: inactive; LDHA inh: -30; Akt phos inh: inactive; Vif-APOBEC3G blk: inactive; Vif-A3F inh: inactive; GRP78 ERSR act: inactive

Results for CCOc1ccc(/C=C/C(=O)c2cccc(O)c2)cc1 ?
LDHA inh: inactive

What do the screens show for `Cc1cc(C)cc(NC(=S)NCC2CCCO2)c1` (stereo not drawn)?
PINK1 modulator: inactive; LDHA inh: inactive; Akt phos inh: -114.7%; Vif-APOBEC3G blk: inactive; Vif-A3F inh: inactive; GRP78 ERSR act: inactive

How did Cn1c(=O)c2c(ncn2CC(=O)NC2CCCCC2)n(C)c1=O do in these assays?
PINK1 modulator: inactive; LDHA inh: inactive; Akt phos inh: inactive; Vif-APOBEC3G blk: inactive; Vif-A3F inh: inactive; GRP78 ERSR act: inactive

Results for NC(=O)c1c(NC(=O)COC(=O)CSc2nnc(-c3ccc(Cl)cc3)o2)sc2c1CCC2 ?
PINK1 modulator: inactive; LDHA inh: inactive; Akt phos inh: -104%; Vif-APOBEC3G blk: inactive; Vif-A3F inh: inactive; GRP78 ERSR act: inactive

What do the screens show for `Cc1cc(SCC(=O)NC2(C#N)CCCCCC2)nc2ccccc12`?
LDHA inh: inactive

How did CN(C)c1ccc(/C=C/C(=O)c2ccc(O)cc2)cc1 do in these assays?
PINK1 modulator: inactive; LDHA inh: inactive; Akt phos inh: inactive; Vif-APOBEC3G blk: inconclusive; Vif-A3F inh: 7.94µM; GRP78 ERSR act: inactive

Results for CCCCC(=O)Nc1ccc(NC(=O)c2ccccc2OC)cn1 ?
PINK1 modulator: inactive; LDHA inh: inactive; Akt phos inh: -108%; Vif-APOBEC3G blk: inactive; Vif-A3F inh: inactive; GRP78 ERSR act: inactive

What do the screens show for `CN1OC[C@@H]2CN(Cc3cc(Cl)cc(Cl)c3)[C@H](c3cccc(-c4ccc(C#N)cc4)c3)C[C@@H]21`?
PINK1 modulator: inactive; LDHA inh: -31; Akt phos inh: inactive; Vif-APOBEC3G blk: inactive; Vif-A3F inh: inactive; GRP78 ERSR act: inactive

What do the screens show for `N#CC(C#N)=C1C=C2C=C(N3CCCCCC3)CCC2CC1` (stereo not drawn)?
PINK1 modulator: 11µM; LDHA inh: inactive; Akt phos inh: inactive; Vif-APOBEC3G blk: inactive; Vif-A3F inh: inconclusive; GRP78 ERSR act: inactive

Results for COc1ccc2nc(SCC(=O)N3CC(=O)Nc4ccccc43)c(C#N)cc2c1 ?
PINK1 modulator: inactive; LDHA inh: inactive; Akt phos inh: inactive; Vif-APOBEC3G blk: 10µM; Vif-A3F inh: 22µM; GRP78 ERSR act: inactive

What do the screens show for `O=C(O)Cc1csc2ccccc12`?
PINK1 modulator: inactive; LDHA inh: inactive; Akt phos inh: -126%; Vif-APOBEC3G blk: inactive; Vif-A3F inh: inactive; GRP78 ERSR act: inactive
